Assay results as given in the supplement of paper PMC10849652.
The full data set covers some 7,900 targets. This sample favours those with a hit. About 0.6% of all pairs of compound and target were hits.

Experiments:
Test in all cases: log2 fold change, soluble protein after heating vs DMSO (PISA); higher = thermal stabilisation; K562 cells, 10 uM, 30 min; active = over 0.2 and 3.5 SD of the protein, either way, in both replicates (recomputed)
[1] = compound: C1=CC=C(C=C1)[C@H](COC2=CC3=C(C=C2)NC(=O)N3)NC(=O)C4=CC=CN(C4=O)CC5=CC(=C(C=C5)F)F
How it was run: (§1)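 For each measurement, 10 μM compound was applied for 30 min to K562 cells at 2×10^6 cells/mL. Aliquots were heated for 3 min across 48°C-58°C, pooled, and extracted in PBS with 0.5% NP-40 at 4°C; the supernatant after 21,000xg for 90 min was soluble protein. This was quantified by TMTpro 16plex LC-MS/MS with channel sums equalised, and thermal stability was reported relative to control samples from duplicates, on a log2 fold-change scale.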

[2] = compound: CC1=C(SC2=C1C(=N[C@H](C3=NN=C(N32)C)CC(=O)N)C4=CC=C(C=C4)Cl)C
How it was run: as §1

[3] = compound: CC1=C2C(=CC=C1)N=C(N(C2=O)C3=CC=CC=C3C)CN4C=NC5=C(N=CN=C54)N
How it was run: as §1

[4] = compound: Cc1sc2c(c1C)C(c1ccc(Cl)cc1)=N[C@@H](CC(=O)OC(C)(C)C)c1nnc(C)n1-2
How it was run: as §1

[5] = compound: c1ccc([C@@H]2C[C@H]2NC2CCNCC2)cc1
How it was run: as §1

Measured: log2 fold change

TAF9 (UniProt Q16594)
Sequence of UniProt Q16594 (Q16594 whole entry, looked up): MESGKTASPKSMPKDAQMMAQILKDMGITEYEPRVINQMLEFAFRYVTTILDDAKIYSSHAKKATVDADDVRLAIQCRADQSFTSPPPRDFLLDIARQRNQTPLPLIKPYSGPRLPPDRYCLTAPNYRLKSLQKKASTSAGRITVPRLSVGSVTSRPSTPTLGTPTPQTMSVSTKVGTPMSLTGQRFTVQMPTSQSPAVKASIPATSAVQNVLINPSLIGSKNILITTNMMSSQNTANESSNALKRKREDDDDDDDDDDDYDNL
inactive: [1] 0.046 | [2] -0.043 | [3] -0.114 | [4] 0.049 | [5] 0.019

SPAST (UniProt Q9UBP0)
inactive: [1] -0.057 | [2] 0.026 | [3] 0.117 | [4] -0.016 | [5] -0.085

SUCLG1 (UniProt P53597)
Sequence of UniProt P53597 (P53597 whole entry, looked up): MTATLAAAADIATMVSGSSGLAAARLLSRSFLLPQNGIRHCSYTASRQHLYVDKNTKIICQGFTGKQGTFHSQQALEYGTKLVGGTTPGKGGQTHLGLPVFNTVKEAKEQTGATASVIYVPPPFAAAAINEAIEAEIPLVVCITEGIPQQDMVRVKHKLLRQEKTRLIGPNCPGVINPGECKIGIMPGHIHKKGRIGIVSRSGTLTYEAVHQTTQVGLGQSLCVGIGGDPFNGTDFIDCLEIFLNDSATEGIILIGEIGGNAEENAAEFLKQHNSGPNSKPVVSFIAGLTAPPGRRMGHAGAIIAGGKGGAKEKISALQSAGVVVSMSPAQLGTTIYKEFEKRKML
inactive: [1] 0.004 | [2] 0.073 | [3] 0.042 | [4] -0.021 | [5] -0.041

STK26 (UniProt Q9P289)
Sequence of UniProt Q9P289 (Q9P289 whole entry, looked up): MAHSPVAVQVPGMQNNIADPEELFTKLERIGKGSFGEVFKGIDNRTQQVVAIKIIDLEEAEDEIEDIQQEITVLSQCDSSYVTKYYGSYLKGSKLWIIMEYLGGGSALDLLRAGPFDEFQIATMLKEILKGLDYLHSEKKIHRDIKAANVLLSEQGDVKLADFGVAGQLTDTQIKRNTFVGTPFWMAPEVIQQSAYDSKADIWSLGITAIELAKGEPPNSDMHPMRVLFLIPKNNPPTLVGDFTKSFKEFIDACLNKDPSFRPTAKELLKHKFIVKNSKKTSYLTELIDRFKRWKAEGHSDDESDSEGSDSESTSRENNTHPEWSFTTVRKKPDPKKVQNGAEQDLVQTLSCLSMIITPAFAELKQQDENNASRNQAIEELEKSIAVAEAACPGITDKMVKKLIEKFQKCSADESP
inactive: [1] -0.077 | [2] -0.029 | [3] -0.006 | [4] 0.004 | [5] 0.026

SRCAP (UniProt Q6ZRS2)
inactive: [1] 0.074 | [2] 0.013 | [3] 0.101 | [4] -0.005 | [5] -0.136

SNRNP27 (UniProt Q8WVK2)
Sequence of UniProt Q8WVK2 (Q8WVK2 whole entry, looked up): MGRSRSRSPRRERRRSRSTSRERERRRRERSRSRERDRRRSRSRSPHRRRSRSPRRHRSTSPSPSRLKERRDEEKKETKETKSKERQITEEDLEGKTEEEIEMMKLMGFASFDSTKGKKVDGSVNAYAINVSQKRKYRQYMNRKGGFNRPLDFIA
inactive: [1] 0.027 | [2] -0.058 | [3] 0.021 | [4] 0.023 | [5] 0.044

SPTBN4 (UniProt Q9H254)
inactive: [1] -0.058 | [2] -0.083 | [3] 0.148 | [4] 0.014 | [5] -0.001

SUOX (UniProt P51687)
Sequence of UniProt P51687 (P51687 whole entry, looked up): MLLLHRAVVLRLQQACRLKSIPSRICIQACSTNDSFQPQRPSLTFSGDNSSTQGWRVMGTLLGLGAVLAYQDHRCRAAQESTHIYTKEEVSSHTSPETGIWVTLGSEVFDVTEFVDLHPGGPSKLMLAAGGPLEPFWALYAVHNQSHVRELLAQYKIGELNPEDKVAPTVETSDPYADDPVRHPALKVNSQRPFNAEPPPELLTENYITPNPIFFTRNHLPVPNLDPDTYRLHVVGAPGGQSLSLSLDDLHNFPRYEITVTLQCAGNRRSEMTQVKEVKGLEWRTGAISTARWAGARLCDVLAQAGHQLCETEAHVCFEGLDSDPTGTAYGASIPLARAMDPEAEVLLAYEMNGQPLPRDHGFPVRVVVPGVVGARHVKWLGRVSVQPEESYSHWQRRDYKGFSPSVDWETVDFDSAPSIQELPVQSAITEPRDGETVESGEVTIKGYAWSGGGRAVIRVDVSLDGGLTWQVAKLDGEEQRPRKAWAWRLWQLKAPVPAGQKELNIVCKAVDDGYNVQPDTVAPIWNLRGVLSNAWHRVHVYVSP
inactive: [1] 0.01 | [2] 0 | [3] 0.096 | [4] -0.011 | [5] -0.021

TBC1D10B (UniProt Q4KMP7)
inactive: [1] -0.021 | [2] 0.062 | [3] 0.014 | [4] -0.026 | [5] 0.006

STX7 (UniProt O15400)
Sequence of UniProt O15400 (O15400 whole entry, looked up): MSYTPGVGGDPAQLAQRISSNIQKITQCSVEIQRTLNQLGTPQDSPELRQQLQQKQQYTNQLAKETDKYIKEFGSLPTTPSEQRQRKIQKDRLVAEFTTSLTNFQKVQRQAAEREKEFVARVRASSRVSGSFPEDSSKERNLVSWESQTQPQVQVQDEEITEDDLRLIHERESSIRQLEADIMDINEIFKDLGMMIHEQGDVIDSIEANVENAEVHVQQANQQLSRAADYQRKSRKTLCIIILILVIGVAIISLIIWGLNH
inactive: [1] 0.023 | [2] 0.01 | [3] 0.027 | [4] -0.011 | [5] -0.011

SYNE2 isoform 2 (UniProt Q8WXH0)
inactive: [1] 0.064 | [2] 0.055 | [3] 0.209 | [4] -0.004 | [5] 0.096

SLC25A42 (UniProt Q86VD7)
Sequence of UniProt Q86VD7 (Q86VD7 whole entry, looked up): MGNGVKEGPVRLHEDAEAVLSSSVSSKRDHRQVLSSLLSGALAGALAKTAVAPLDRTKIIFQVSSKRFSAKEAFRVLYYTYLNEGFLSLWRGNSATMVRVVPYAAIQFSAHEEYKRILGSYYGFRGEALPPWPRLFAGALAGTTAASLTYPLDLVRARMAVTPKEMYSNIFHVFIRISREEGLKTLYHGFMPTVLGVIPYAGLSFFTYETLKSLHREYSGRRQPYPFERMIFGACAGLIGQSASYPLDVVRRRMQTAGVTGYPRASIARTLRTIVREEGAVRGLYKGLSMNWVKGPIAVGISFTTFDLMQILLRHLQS
inactive: [1] 0.073 | [2] 0.051 | [3] -0.019 | [4] -0.005 | [5] 0.003

STK11IP (UniProt Q8N1F8)
Sequence of UniProt Q8N1F8 (Q8N1F8 whole entry, looked up): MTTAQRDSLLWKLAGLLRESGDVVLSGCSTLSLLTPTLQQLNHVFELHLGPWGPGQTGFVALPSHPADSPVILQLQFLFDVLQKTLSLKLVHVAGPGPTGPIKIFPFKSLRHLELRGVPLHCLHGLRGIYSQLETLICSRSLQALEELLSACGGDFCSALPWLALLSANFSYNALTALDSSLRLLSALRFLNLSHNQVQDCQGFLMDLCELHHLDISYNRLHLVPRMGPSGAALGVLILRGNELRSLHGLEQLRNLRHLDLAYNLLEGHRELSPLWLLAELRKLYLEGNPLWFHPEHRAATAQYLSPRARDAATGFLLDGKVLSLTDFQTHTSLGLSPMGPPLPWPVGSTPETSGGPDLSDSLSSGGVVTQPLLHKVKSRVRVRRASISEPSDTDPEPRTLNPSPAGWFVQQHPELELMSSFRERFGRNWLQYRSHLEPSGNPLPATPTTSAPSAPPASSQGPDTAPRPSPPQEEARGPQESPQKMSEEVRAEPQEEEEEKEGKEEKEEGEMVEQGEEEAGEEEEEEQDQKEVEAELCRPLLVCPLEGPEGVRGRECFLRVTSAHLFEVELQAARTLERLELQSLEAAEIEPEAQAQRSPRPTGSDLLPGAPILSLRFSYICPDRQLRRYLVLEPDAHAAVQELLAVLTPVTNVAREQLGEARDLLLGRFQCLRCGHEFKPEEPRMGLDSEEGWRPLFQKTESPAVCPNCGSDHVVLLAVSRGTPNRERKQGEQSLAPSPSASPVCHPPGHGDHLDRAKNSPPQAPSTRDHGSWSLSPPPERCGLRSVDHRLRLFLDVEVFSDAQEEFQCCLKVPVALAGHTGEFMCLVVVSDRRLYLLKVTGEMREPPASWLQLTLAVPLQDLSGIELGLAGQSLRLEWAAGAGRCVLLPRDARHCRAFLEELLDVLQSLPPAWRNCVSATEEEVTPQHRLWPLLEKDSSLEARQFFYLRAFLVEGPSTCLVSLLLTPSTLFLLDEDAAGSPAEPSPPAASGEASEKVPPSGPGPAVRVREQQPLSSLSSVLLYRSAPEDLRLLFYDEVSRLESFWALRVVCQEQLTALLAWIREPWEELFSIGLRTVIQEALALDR
inactive: [1] 0.035 | [2] 0.026 | [3] -0.02 | [4] 0.05 | [5] -0.048

SMCHD1 (UniProt A6NHR9)
inactive: [1] 0.129 | [2] 0.141 | [3] 0.063 | [4] 0.01 | [5] 0.036

SPPL2B (UniProt Q8TCT7)
Sequence of UniProt Q8TCT7 (Q8TCT7 whole entry, looked up): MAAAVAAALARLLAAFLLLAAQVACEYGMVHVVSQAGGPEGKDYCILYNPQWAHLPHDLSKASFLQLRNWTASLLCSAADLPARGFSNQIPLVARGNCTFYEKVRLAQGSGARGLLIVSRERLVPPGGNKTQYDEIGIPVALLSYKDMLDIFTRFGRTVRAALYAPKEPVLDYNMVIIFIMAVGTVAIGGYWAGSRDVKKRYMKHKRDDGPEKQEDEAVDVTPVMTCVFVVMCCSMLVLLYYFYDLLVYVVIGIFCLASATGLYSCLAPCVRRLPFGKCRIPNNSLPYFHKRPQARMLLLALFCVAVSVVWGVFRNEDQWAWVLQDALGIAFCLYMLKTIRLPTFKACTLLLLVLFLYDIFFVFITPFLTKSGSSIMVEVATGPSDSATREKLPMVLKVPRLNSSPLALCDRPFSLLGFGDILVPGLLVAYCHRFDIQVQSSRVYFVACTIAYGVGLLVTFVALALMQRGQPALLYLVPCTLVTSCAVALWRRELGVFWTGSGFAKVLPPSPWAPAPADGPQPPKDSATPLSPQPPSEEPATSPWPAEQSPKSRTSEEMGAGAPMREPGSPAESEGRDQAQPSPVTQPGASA
inactive: [1] 0.039 | [2] 0.132 | [3] 0.049 | [4] 0.024 | [5] -0.022

TFR2 (UniProt Q9UP52)
inactive: [1] 0.01 | [2] 0.018 | [3] 0.004 | [4] 0.007 | [5] 0.026

SRSF7 (UniProt Q16629)
Sequence of UniProt Q16629 (Q16629 whole entry, looked up): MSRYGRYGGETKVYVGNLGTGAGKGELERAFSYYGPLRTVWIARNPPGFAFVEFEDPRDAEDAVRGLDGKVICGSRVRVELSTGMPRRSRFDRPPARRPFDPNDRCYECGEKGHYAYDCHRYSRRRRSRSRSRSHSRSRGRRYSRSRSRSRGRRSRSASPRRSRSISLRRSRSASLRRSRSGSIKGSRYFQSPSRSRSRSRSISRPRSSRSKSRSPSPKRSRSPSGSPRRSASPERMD
inactive: [1] 0.136 | [2] -0.171 | [3] -0.093 | [4] 0.209 | [5] 0.055

TEX264 (UniProt Q9Y6I9)
Sequence of UniProt Q9Y6I9 (Q9Y6I9 whole entry, looked up): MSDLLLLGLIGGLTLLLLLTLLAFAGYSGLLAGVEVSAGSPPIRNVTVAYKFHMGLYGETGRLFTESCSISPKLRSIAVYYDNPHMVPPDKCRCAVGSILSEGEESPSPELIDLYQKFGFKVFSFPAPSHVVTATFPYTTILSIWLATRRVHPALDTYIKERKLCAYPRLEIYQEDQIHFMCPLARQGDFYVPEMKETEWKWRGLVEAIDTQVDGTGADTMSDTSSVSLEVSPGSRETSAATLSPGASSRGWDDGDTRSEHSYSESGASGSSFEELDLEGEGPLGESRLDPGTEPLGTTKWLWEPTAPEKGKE
inactive: [1] -0.024 | [2] 0.03 | [3] -0.072 | [4] -0.084 | [5] -0.02

SLC39A11 (UniProt Q8N1S5)
inactive: [1] 0.053 | [2] 0.072 | [3] 0.078 | [4] -0.323 | [5] -0.003

TIMM29 (UniProt Q9BSF4)
Sequence of UniProt Q9BSF4 (Q9BSF4 whole entry, looked up): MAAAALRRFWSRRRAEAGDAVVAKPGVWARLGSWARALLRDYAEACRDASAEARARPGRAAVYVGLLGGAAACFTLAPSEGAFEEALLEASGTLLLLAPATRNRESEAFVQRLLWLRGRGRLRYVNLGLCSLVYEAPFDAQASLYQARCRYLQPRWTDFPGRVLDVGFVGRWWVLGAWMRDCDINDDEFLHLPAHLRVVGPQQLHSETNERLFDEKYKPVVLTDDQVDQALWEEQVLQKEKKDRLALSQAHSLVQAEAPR
inactive: [1] -0.034 | [2] 0.114 | [3] -0.026 | [4] -0.006 | [5] 0.031

SMARCA5 (UniProt O60264)
inactive: [1] -0.168 | [2] 0.063 | [3] 0.105 | [4] -0.026 | [5] -0.006

SLC29A3 (UniProt Q9BZD2)
inactive: [1] 0.036 | [2] 0.033 | [3] 0.044 | [4] -0.352 | [5] 0.139

TIMM10B (UniProt Q9Y5J6)
Sequence of UniProt Q9Y5J6 (Q9Y5J6 whole entry, looked up): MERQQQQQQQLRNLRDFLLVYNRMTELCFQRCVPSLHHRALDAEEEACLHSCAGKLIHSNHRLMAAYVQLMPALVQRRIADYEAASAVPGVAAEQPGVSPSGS
inactive: [1] -0.018 | [2] 0.18 | [3] 0.058 | [4] 0.066 | [5] -0.026

SNX12 isoform 1 (UniProt Q9UMY4)
inactive: [1] 0.016 | [2] -0.009 | [3] 0.095 | [4] 0.026 | [5] 0.02
